Test results published in PubChem BioAssay AID652017 (The Scripps Research Institute Molecular Screening Center, 2013).
The whole screen tested about 370,000 compounds, of which about 3,800 (1%) were called active. The entries come from a sample that favours actives as a whole. Values without a mark were called inactive. Rule as the data show it: active = activation above about 7.8%; inactive = the rest.

Experiment: SMARCA2 (BRM) function activators, primary screen, cell-based, luminescence, high throughput (AID 652017);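 also: 0% = vehicle wells and 100% = reference activator wells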
Conditions: MG213 cells, MMTV-luciferase reporter, dexamethasone, overnight; at 9.1 µM; stronger effect = higher value

Row | Compound | activation
1 | O=C(Nc1cccc([N+](=O)[O-])c1)N1CCc2ccccc2C1 | 12.9% (active)
2 | Cc1c(CCO)c(=O)n(-c2ccccc2)n1S(=O)(=O)c1ccc(F)cc1 | -2.63%
3 | Cc1cc(=O)[nH]c(Nc2cccc(Br)c2)n1 | -1.71%
4 | CN(CCc1ccccc1)C(=O)Cn1nc(-c2ccccc2)ccc1=O | -2.33%
5 | COc1ccc(S(=O)(=O)N2CCOCC2)cc1NC(=O)Cc1coc2cc(C)ccc12 | -0.89%
6 | COCC(C)n1c(SCC(=O)NC2CCCCC2C)nc2ccccc2c1=O (configuration not stated) | -2.03%
7 | Cc1ccc(-c2nc3ccc(Br)cn3c2Cc2ccccc2C(F)(F)F)cc1 | 8.44% (active)
8 | Cc1cc(C)cc(-c2nnc(SCC(=O)NC3CC3)o2)c1 | 2.96%
9 | COc1ccc(-c2ccc3nnc(SCC(=O)Nc4ccc(NC(C)=O)cc4)n3n2)cc1 | -0.74%
10 | O=[N+]([O-])c1ccc(CN2CC(N3CC=CC3)CS2(=O)=O)cc1 (configuration not stated) | -2.21%
11 | COc1ccc(CN2C(=O)N3Cc4cc(OC)ccc4C3CS2(=O)=O)cc1 (configuration not stated) | -5.55%
12 | COc1cccc(N2CCN(CC(=O)N(C)Cc3ccc(F)cc3)CC2)c1 | -2.95%
13 | COC1=C[C@H](C(=O)NCCNC(C)=O)[C@H](C)[C@@H](c2ccccc2)CC1=O | -1.73%
14 | CCOC(=O)CSc1nc(C)cc2c1C(=O)OC2 | -2.43%
15 | O=C(NCCCN1CCCCCC1)c1ccc(N2CCCC2=O)cc1 | 1.14%
16 | Cc1ccsc1-c1nc(CSCC(=O)NCCN2CCCC2)c(C)o1 | 8.31% (active)
17 | COCOc1cccc(CN2CCC(C)(Oc3ccc(SC)cc3)C2)c1 (configuration not stated) | -2.3%
18 | Cc1ccc(C)c(NC2=NCC(=O)N2c2ccc3c(c2)OCCO3)c1 | 2.74%
19 | NS(=O)(=O)c1ccccc1NC(=O)c1c(O)c2ccccc2[nH]c1=O | 9.94% (active)

Row | Compound | activation
20 | COC(=O)C1CN(CCc2ccccc2)CCS(=O)(=O)N1Cc1ccc(F)cc1 (configuration not stated) | 0.54%
21 | Brc1ccc2nc(-c3ccccc3)c(Cc3ccccc3)n2c1 | 3.02%
22 | Cc1c[nH]c2cccc(-c3ccc(Cl)cc3)c12 | -2.85%
23 | Cc1ccccc1NC(=O)C1CCN(c2ncccn2)CC1 | -1.72%
24 | CCOC(=O)CNC(=O)N(C)[C@H]1C[C@H]2c3[nH]c4c(-c5ccc6c(c5)OCO6)cccc4c3CCN2C(=O)[C@H]1[C@H](C)O | -1.46%
25 | CCCCn1c(N)c(N(CC(C)C)C(=O)c2cccc(S(=O)(=O)N3CC(C)OC(C)C3)c2)c(=O)[nH]c1=O (configuration not stated) | -0.77%
26 | COC(=O)/C=C/C(=O)NCc1ccco1 | 1.96%
27 | Cc1cc2oc3ccc(NCCC4CCCN4C)cc3c(=O)c2cc1C (configuration not stated) | 8.67% (active)
28 | C=CCN1C(=O)[C@@H](CC(=O)NCC2CCCCC2)[C@]2(C(=O)OC)CCCCC=C12 | -0.86%
29 | COc1ccccc1OCC(=O)O/N=C(\N)c1ccccn1 | 8.43% (active)
30 | CCCCCCCCN1C(=O)[C@@H](CC(=O)NCc2ccc(C)o2)C[C@@]2(C(=O)OC)C1=C[C@H](C(C)(C)C)O[C@@H]2C | -5.88%
31 | Cc1ccc(-n2c(SCC(=O)Nc3ccc(S(=O)(=O)Nc4nccs4)cc3)nnc2-c2cccnc2)cc1 | -5.55%
32 | Cc1nc2ccc(NC(=S)N3CCC(C)CC3)cc2nc1C | 7.91% (active)
33 | CCc1cc2c(=O)c(-c3nc4ccccc4n3C)c(CCCC(=O)O)oc2cc1OC(=O)C(C)(C)C | -2.32%
34 | C/C(Cn1nnc2ccccc21)=N\OC(=O)c1cc(F)c(F)cc1Cl | -0.31%
35 | COc1ccc(Cn2ccc3ccc(-c4ccc5ccn(Cc6ccccc6C)c5c4)cc32)cc1 | -1.41%
36 | CC1CN(Cc2ccco2)C(=S)N(c2ccccc2)C1=O (configuration not stated) | -1.86%
37 | C=CC[C@]12C[C@@]3(O[C@H](c4ccc(C(F)(F)F)cc4)N=C3C[C@H](c3ccc(OC)cc3)[C@H]1C)N(C1CCN(Cc3ccccc3)CC1)C2=O | -1.14%
38 | CCc1cc2c(=O)c(-c3ccon3)c(N)oc2cc1OC | 8.66% (active)

Row | Compound | activation
39 | CCCCCCNS(=O)(=O)c1ccccc1Br | -0.14%
40 | COC(=O)c1sc(-c2ccc(C(C)(C)C)cc2)cc1NC(=O)/C=C/C(=O)O | 9.14% (active)
41 | COCC1CCN(C(=O)C2CCC(=O)N(Cc3cccc(C(F)(F)F)c3)C2)CC1 (configuration not stated) | 13.1% (active)
42 | Cc1ccc(NC(=O)Nc2cc(C)nn2-c2ccccc2)cc1 | -3.87%
43 | CC(OC(=O)c1cc2ccccc2o1)C(=O)Nc1ccc(N2CCOCC2)cc1 (configuration not stated) | -1.72%
44 | CCC(c1nc2ccccc2[nH]1)n1c(=O)c(-c2cccs2)nc2ccccc21 (configuration not stated) | -3.44%
45 | Cc1ccc(-c2nc(CSCC(=O)NC3CCN(Cc4ccccc4)CC3)c(C)o2)cc1 | -3.96%
46 | CCC(C)[C@@H](C(=O)OC)N(CCc1cn(Cc2ccccc2)nn1)S(=O)(=O)c1ccccc1Br (some centres not stated) | -5.37%
47 | CCOc1ccc(-n2c(SCC(=O)Nc3cc(C)c(NC(=O)c4ccccc4)cc3OC)nnc2-c2cccs2)cc1 | -4.31%
48 | CCC(=O)Nc1ccc2nn(-c3ccc(F)cc3)nc2c1 | 9.02% (active)
49 | COc1ccccc1CNS(=O)(=O)c1c(C)[nH]c(C)c1C(=O)N1CCCCC1 | 3.15%
50 | CCCSC(=S)NC1CCS(=O)(=O)C1 (configuration not stated) | 8.13% (active)
51 | CC(C)N1CCCCC(NC(=O)c2ccc3ccccc3c2)C1=O (configuration not stated) | -1.33%
52 | Cc1ccc(NC(=S)NNC(=O)CSc2nnc(SCc3ccccc3Cl)s2)cc1 | -6.06%
53 | O=C(COC(=O)CNC(=O)c1ccco1)Nc1ccc(F)cc1 | -3.14%
54 | COC(=O)C1=CN(Cc2ccc(OC)c(OC)c2)C=C(C(=O)OC)C1c1cccs1 | -1.26%
55 | COC(=O)C1CN(CC(C)C)CCS(=O)(=O)N1Cc1ccc(F)cc1 (configuration not stated) | 1.2%
56 | O=C(C1CCCN1S(=O)(=O)c1ccccc1)N1CCc2ccccc2C1 (configuration not stated) | -4.12%
57 | CCOC(=O)c1sc2nc(C)nc(SCC(N)=O)c2c1C | -1.05%
